Source: PubChem BioAssay
CHX counter = counter-screen for Shiga toxin inhibitors: cycloheximide protein synthesis inhibition | cell reporter, cycloheximide protein synthesis inhibition counterscreen | max response, % | 12% of 300,000 active; in the data active means max response mostly above about 13%, no sharp cut-off; inactive means mostly below about 14%; further: read at 38.3 µM for the half of the compounds with a filed dose; 0% is about no effect
NS1 inh = influenza NS1 inhibition; Potency, µM (titrated, usually from 46.1 µM), for inactives: top-dose activity, positive = more growth; 0.4% of 270,000 active; AID 2326; further: potency means the concentration at half of the fitted maximal effect; actives are rising curves; nearly all actives have a fitted effect of over 50% in size
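Recovery from NS1-induced slow growth read by OD600 in budding yeast switched to galactose assay medium (pH 6.0, -URA) at 1:100 dilution. Compound 23 nl per well; the matching strain lacking NS1 serves as control.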
Shiga toxin inh = inhibitors of Shiga toxin in Vero cells. Vero cells, Shiga toxin protein synthesis inhibition reporter. inhibition, % at 38.7 µM. 9.2% of 290,000 active; in the data active means inhibition mostly above about 28%, no sharp cut-off; inactive means mostly below about 43%; further: 0% is about no effect
AmpC no deterg = blocks E. coli AmpC beta-lactamase in detergent-free assay; P00811; AmpC nitrocefin hydrolysis, absorbance 480 nm, 0.0001% Triton; 0.52% of 330,000 active; Potency, µM (top dose mostly 57.1 µM), inactives show top-dose activity change, negative = inhibition, usual class: inhibitors; active means well fitted curve in the direction sought with a large enough effect; inconclusive means small, poorly fitted or top-dose-only effect, or another doubt; inactive means no such curve, though single readings can be large; an effect the other way counts as inactive or inconclusive;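 further: potency means the concentration at half of the fitted maximal effect; plate controls were no compound for no effect and no enzyme for full effect; nearly all actives have a fitted effect of over 20% in size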
Target sequence (P00811 whole entry, looked up): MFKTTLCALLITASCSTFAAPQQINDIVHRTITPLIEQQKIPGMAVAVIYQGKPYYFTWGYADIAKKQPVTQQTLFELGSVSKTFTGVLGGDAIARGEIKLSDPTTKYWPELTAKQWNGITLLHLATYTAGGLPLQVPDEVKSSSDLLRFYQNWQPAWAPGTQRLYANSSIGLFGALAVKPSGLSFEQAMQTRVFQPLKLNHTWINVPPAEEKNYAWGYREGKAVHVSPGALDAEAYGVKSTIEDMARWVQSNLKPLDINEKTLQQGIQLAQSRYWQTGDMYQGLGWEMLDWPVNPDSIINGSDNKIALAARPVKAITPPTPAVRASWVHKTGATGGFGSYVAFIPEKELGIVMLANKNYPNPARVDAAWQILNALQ
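20 mM phosphate pH 7.0 + 0.01% (detergent screen) or 0.0001% Triton X-100; 5.3 nM AmpC reagent; cpd preinc 15 min RT; nitrocefin (800 uM stock) to start; A480 q20 s × 4 min; Activity was normalised to no-enzyme and no-compound control wells.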
AmpC detergent = inhibitors of E. coli AmpC beta-lactamase with detergent | P00811 | AmpC hydrolysis of nitrocefin, absorbance 480 nm, 0.01% Triton | Potency, µM (series often up to 114 µM), for the others: at the highest dose activity change, negative = inhibition, hits mostly inhibitors | 0.041% of 370,000 active; active means well fitted curve in the direction sought with a large enough effect; inconclusive means small, poorly fitted or top-dose-only effect, or another doubt; inactive means no such curve, though single readings can be large; an effect the other way counts as inactive or inconclusive;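 further: potency means the concentration at half of the fitted maximal effect; 0% = no-compound wells and -100% = no-enzyme wells; nearly all actives have a fitted effect of over 25% in size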
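AmpC (5.3 nM in the dispensed reagent) in 20 mM phosphate pH 7.0 with 0.01% (detergent screen) or 0.0001% Triton X-100 was preincubated with compounds for 15 min at room temperature. Nitrocefin was then added from an 800 uM solution, and hydrolysis was followed at 480 nm.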
NS1 inh valid = validation of influenza NS1 protein function inhibitors; shares compounds with NS1 inh; influenza NS1 function cell assay, 15-point titration; activity change, negative = inhibition, % at 32.9 µM; 1,400 tested, under 10 active; further: 0% is about no effect
Flu PR8 replic = influenza NS1 inhibitors: inhibition of influenza A/PR/8/34 replication; AID 504647; virus titer (log TCID50), log10 TCID50 at 5 µM; shares compounds with NS1 inh; 30% of 95 active; MDCK infected influenza A/PR/8/34, virus titer TCID50; hits give low values; call rule not given here
Starred values were filed as active, the others as inactive; ? = inconclusive; / = no result shown. The entries come from a sample that favours hits as a whole. Unless noted, the call rests on the fitted dose curve.

SMILES | CHX counter | NS1 inh | Shiga toxin inh | AmpC no deterg | AmpC detergent | NS1 inh valid | others
Cc1ccc(-n2c(Cn3c(C)nc4ccccc43)n[nH]c2=S)cc1 | -2.9 | ? | -6.6 | 3.7% | 6.3% | 22.3
O=C(NCCN1CCCC1)C1CCC(=O)N(CCCN2CCOCC2)C1 (stereo unspecified) | -3.4 | -6.9% | -14.8 | 46.0% | -4.4% | /
O=C(CSc1nnnn1Cc1ccccc1)c1ccc(F)cc1 | 11.5 | 7.94µM* | 48.2 | -30.5% | -12.0% | 24.6
COc1ccc(CN2C(=O)/C(=C/c3ccc(-c4ccc(Cl)c(C(=O)O)c4)o3)SC2=S)cc1 | 15.9 | / | 17.5 | -17.0% | -2.7% | /
CC1(C)SC(=S)N(NC(=O)Nc2ccccc2)C1N(O)C(=O)Nc1cccc2ccccc12 (stereo unspecified) | 3.3 | 22.4µM* | 13.1 | -9.5% | 8.8% | 9.4
Cc1ccc(F)c([C@H]2[C@H]3C=CC[C@@H](C)[C@@H]3C(=O)N2Cc2ccccc2)c1 | -2.6 | ? | -4.4 | 24.1% | -8.8% | ? | Flu PR8 replic=9
CC(=O)Nc1ccc(/C(C)=N/Nc2nc(Nc3cccc4ccccc34)nc(N3CCOCC3)n2)cc1 | 9.3 | 4.47µM* | 5.2 | 96.2% | 3.4% | ?
Cc1ccc(NC(=S)NC2CCSc3ccccc32)cc1 (stereo unspecified) | 9.9 | 1.41µM* | 18.1 | -42.8% | -7.5% | -0.1
COc1ccccc1N(CC(O)CN1CCCCC1)S(=O)(=O)c1ccc(C)cc1 (stereo unspecified) | -0.7 | -9.2% | -3.0 | 7.9% | 3.7% | /
Cc1c(NC(=O)C2CCCN2S(=O)(=O)c2ccccc2)c(=O)n(-c2ccccc2)n1C (stereo unspecified) | -5.0 | 7.08µM* | 2.0 | -4.5% | -2.7% | -10.0
Cc1cc(=O)oc2cc(OCCCC[n+]3ccccc3)ccc12 | 11.2 | -1.4% | -7.6 | -13.8% | 1.0% | /
CCCCOc1cccc(C(=O)Nc2ccc(NC(=O)c3cccs3)cc2)c1 | -1.4 | 11.9% | 28.0 | 158.9% | ? | /
O=C(/C=C/c1cccc(O)c1)c1cccnc1 | 11.2 | / | 18.5 | -18.4% | 0.4% | /
O=C(Cn1cc2c(n1)CCCC2)NCCCN1CCN(C2CCCCC2)CC1 | -1.0 | 8.91µM* | 10.9 | 4.6% | -5.1% | 7.5
Cc1cccc(NC(=O)C2CCCN(S(=O)(=O)c3ccc4c(c3)oc(=O)n4C)C2)c1C (stereo unspecified) | / | / | / | / | -10.0% | /
COc1ccc(C(C)=O)cc1CSc1nnc(-c2ccc(Cl)cc2)n1-c1ccccc1 | 8.7 | 1µM* | -25.3 | 48.9% | -2.8% | ?
CC(=Nc1ccccc1)C1=C(O)COC1=O | -2.8 | 5.8% | -17.7 | -13.0% | ? | /
O=C(CSc1nnc(-c2ccccc2)n1-c1ccccc1)NCc1ccco1 | -1.3 | 17.8µM* | 43.7 | -0.9% | 1.2% | 0.5
COc1ccccc1NC(=O)CC(=O)CSc1nnc(-c2ccc(C)cc2)n1-c1ccccc1 | 1.1 | 14.1µM* | 7.5 | 0.5% | 2.5% | 7.7
CC(=O)N1CCN(C(=S)Nc2ccc(SC(F)F)cc2)CC1 | 1.0 | / | -13.4 | -8.1% | -9.9% | /
COc1cc(SC)ccc1C(=O)NC(C)C | 4.1 | 2.4% | 23.0 | -28.0% | -7.5% | /
COc1ccccc1NC(=O)c1cc2ccccc2o/c1=N\O | 21.7 | -153.3% | 64.7 | -27.4% | -11.0% | /
Cc1ccc2c(C)nc(Nc3nc(CSc4nnnn4-c4ccccc4)cc(=O)[nH]3)nc2c1 | 3.5 | 14.1µM* | -10.4 | -15.3% | -2.7% | -25.1
Cn1c(CO)nc2cc(N)ccc21 | -3.1 | 1.4% | -8.1 | -6.5% | -0.9% | /
CCOC(=O)c1cc(S(=O)(=O)Nc2ccc(OC(F)(F)F)cc2)[nH]n1 | / | / | / | / | 0.1% | /
